Screens: PubChem BioAssay, National Center for Advancing Translational Sciences (NCATS)
p53 reactivation – re-activators of mutant p53; H1299 p53-A138V BP100-luciferase reporter, luminescence, 24 h; Potency, µM (titrated, usually from 92.2 µM), for the others: at the top dose activity change, positive = activation, actives largely listed as activators; 320,000 tested, 0.063% active; AID 504706; further: potency means the concentration at half of the fitted maximal effect; % of control where 0% means no effect; nearly all actives have a fitted effect of over 45% in size
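p53-null H1299 cells stably carrying temperature-sensitive p53-A138V and a BP100-luciferase reporter were pinned with compounds (4-point, 1:5 series) and held 24 hrs at 37 deg C. Luminescence was read 10 min after detection reagent.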
GLP1R inv ag – GLP-1 receptor (human) inverse agonism; P43220; HEK293 GLP-1R CRE-luciferase, luminescence, 24 h; GLP-1R form is constitutively active; Potency, µM (highest dose often 38.3 µM), inactives show top-dose activity change, negative = inhibition, actives largely listed as inhibitors; 410,000 tested, 1.6% active; AID 624417; further: potency means the concentration at half of the fitted maximal effect; on the % scale 0 is the no-effect control and ±100 the full control effect; nearly all actives have a fitted effect of over 55% in size
Target sequence (P43220 whole entry, looked up): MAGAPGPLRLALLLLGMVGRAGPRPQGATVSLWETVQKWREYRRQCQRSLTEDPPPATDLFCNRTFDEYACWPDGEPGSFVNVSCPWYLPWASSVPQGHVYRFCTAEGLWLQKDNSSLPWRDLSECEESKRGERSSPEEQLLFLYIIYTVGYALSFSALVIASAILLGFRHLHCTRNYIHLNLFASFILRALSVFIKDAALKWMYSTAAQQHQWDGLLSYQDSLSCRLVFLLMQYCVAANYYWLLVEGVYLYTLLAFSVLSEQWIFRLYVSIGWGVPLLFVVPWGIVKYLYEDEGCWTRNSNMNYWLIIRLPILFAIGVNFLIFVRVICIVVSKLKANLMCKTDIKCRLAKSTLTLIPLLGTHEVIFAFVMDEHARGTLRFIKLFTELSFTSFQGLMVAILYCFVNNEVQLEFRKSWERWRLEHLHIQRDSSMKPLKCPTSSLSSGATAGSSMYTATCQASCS
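Constitutively active GLP-1R drives a cAMP-responsive luciferase in stably transfected HEK293 cells; test compounds are added after overnight (12 h) attachment and left 24 hr, and signal loss in luminescence marks inhibition.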
HEK293 tox – cytotoxic in the GLP-1 receptor inverse agonist counter-screen | Potency, µM (series often up to 38.3 µM), for inactives: top-dose activity change, negative = inhibition, hits mostly inhibitors | 410,000 tested, 0.13% active | HEK293 cAMP-luciferase reporter cells, luminescence, 24 h;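 further: loss of luciferase light is scored as toxicity; potency means the concentration at half of the fitted maximal effect; on the % scale 0 is the no-effect control and ±100 the full control effect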
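Here, cytotoxicity is scored as loss of luminescence. The MLSMR collection was tested on cells seeded in medium containing 10% Nu serum, with a 24 hr compound exposure preceded by 12 hours of culture.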
ClpP mod – qHTS Assay for Activators of ClpP; Potency, µM (series often up to 57.5 µM), for the others: at the highest dose activity change, negative = active; AID 651965, 2013; 340,000 tested, 1.9% active; purified B. subtilis ClpP, FRET peptide cleavage, 20 min; ATP-dependent Clp protease proteolytic subunit (Bacillus subtilis (strain 168)), P80244; active means well fitted falling curve with a large enough effect; inconclusive means small, poorly fitted or top-dose-only effect; inactive means no such curve, though single readings can be large or run the other way; further: potency means the concentration at half of the fitted maximal effect; the source files actives as falling curves though it sought activators and does not explain the sign; nearly all actives have a fitted effect of over 65% in size
Target sequence (P80244 whole entry, looked up): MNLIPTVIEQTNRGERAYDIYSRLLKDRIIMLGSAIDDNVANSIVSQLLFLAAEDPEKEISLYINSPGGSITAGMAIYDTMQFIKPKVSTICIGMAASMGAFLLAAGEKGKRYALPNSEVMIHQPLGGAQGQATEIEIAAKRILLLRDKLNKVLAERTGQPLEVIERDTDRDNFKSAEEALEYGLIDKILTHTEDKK
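ClpP 10 microg/mL final, pH 8 Tris/KCl buffer with BSA, glycerol, Tween-20; compound pinned in; FRET-FV substrate; RT 20 min; Ex320/Em430; ΔFRET vs ADEP 5.8 microM, DMSO, no enzyme.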
GLP-1R agonist – GLP-1 receptor (human) agonism | P43220 | HEK293 GLP-1R CRE-luciferase, luminescence, 4-6 h; cells express a hypersensitive GLP-1R form | Potency, µM (doses to about 45.6 µM), for inactives: at the top dose activation, most hits filed as activators | 380,000 tested, 0.007% active | AID 624172; further: potency means the concentration at half of the fitted maximal effect; % of control where 0% means no effect
LDHA block – inhibitors of human lactate dehydrogenase A | P00338 | purified LDHA, NADH/diaphorase-resazurin fluorescence; active compounds read low | AID 1347041 | activity change, % (values are at about 110 or 230 µM) | 480,000 tested, 0.15% active; in the data active means activity change below about -30%; inconclusive means mostly about -25% to -30%;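 further: plate controls were DMSO wells for no effect and wells without enzyme for full effect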
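Human LDH5 at 2 nM final in Tris HCl pH 7.4 with 0.06 mM NADH and 0.2 mM pyruvate, reacted 5 minutes at room temperature. Remaining NADH coupled via diaphorase/resazurin; resorufin fluorescence read at 0 and 20 minutes, normalized to enzyme-free and DMSO wells.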
Active calls of the source: *; u = inconclusive; x = no result given. Rows were chosen to be rich in hits. Some 2.9% of all compounds tested hit in one or more screens of this group. Unless noted, the call rests on the fitted dose curve; in most records, active means well fitted curve in the direction sought with a large enough effect; inconclusive means small, poorly fitted or top-dose-only effect, or another doubt; inactive means no such curve, though single readings can be large; an effect the other way counts as inactive or inconclusive.

SMILES	p53 reactivation	GLP1R inv ag	HEK293 tox	ClpP mod	GLP-1R agonist	LDHA block
CCCCS/C(N)=N/N=C/c1ccccc1O	23%	u	2.8µM*	-1%	25%	-3
OC(Cc1ccccc1Br)c1ncc(-c2cccc(C(F)(F)F)c2)[nH]1 (configuration not stated)	x	10µM*	-29%	-4%	1%	-3
CCOC(=O)c1c(C)oc2c1c(C=NCc1ccccn1)c(O)c1ccccc12	-30%	22µM*	u	-2%	0%	38
O=C(C1CCN(Cc2ccccc2O)CC1)N1CCN(Cc2ccc3c(c2)OCO3)CC1	u	u	14%	-5%	-11%	-17
O=C(O)c1cccc(N2CCCC2=O)c1	-13%	0%	10%	0%	-22%	-10
N#CC(=Cc1ccccn1)c1nc(-c2ccc(Cl)cc2)cs1	x	u	3%	25µM*	11%	-3
COCCNC(=O)c1cn(Cc2c(F)cccc2Cl)nn1	-2%	0%	20%	0%	-7%	-14
CCOC(=O)CNC(=O)c1ccc2[nH]c3c(c2c1)CCCC3	21%	3%	14%	-16%	8%	14
COc1ccc(-c2nc3c(c(SC(C)C(=O)Nc4ccc(C)cc4)n2)COC(C)(C)C3)cc1 (configuration not stated)	x	x	x	x	x	7
CC(=O)N1c2ccccc2C(=O)C1N1CCN(c2ccc(F)cc2)CC1 (configuration not stated)	x	-6%	0%	-2%	x	0
C[C@@H]1CN([C@H](C)CO)S(=O)(=O)c2ccc(-c3ccc(C#N)cc3)cc2O[C@H]1CN(C)C(=O)Nc1cc(F)ccc1F	x	-8%	4%	-5%	8%	-1
Cc1nn(-c2ccc(F)cc2)c2c1cc(C#N)c1nc3ccccc3n12	-8%	1%	-20%	16µM*	-13%	-2
FC(F)(F)c1ccc(Cl)c(N/N=C/c2ccccc2C(F)(F)F)c1	x	x	x	x	x	1
CCC1=NN(C(=O)c2ccc(Br)cc2)C(O)(c2ccccc2)C1 (configuration not stated)	2%	0.56µM*	u	1%	-3%	-8
CC(=O)Nc1c(S(=O)(=O)c2ccccc2)c2nc3ccccc3nc2n1Cc1ccccc1	1%	-9%	186%	16µM*	-12%	4
O=S(=O)(c1cccs1)N1CN(Cc2cccs2)c2nc3ccccc3nc21	-1%	10µM*	-2%	-12%	6%	-1
C#CCOCCOCCOCCNc1nc(N2CCN(C(=O)C([C@@H](C)O)n3cc([C@@H](N)CCCCN)nn3)CC2)nc(N2CCN(C(=O)[C@H](CC(N)=O)n3cc(C(N)[C@@H](C)CC)nn3)CC2)n1 (some centres not stated)	3%	15%	-10%	1%	-3%	0
Cc1cc(S(=O)(=O)N2CCN(CC(=O)N(C)Cc3ccccc3)CC2)ccc1Br	-2%	8.9µM*	1%	-2%	5%	-3
COC(=O)c1c(NC(=O)c2ccc(C)o2)sc2c1CCCCC2	u	u	113%	32µM*	u	-5
COc1cccc(C2=C(C(C)=O)Sc3nnc(C4CCCCC4)n3N2C(C)=O)c1	x	10%	1%	0%	x	0
CN(C)CCNC(=O)c1ccc2c(c1)N(Cc1ccc(F)cc1)CCS2	u	3.2µM*	1%	5%	-3%	0
CCc1ccc(-c2cc(C(F)(F)F)n3nc(C(=O)Nc4c(C)nn(Cc5ccc(F)cc5)c4C)cc3n2)s1	-3%	u	180%	-11%	6%	2
NC(=O)c1cc(Cc2ccccc2)sc1NC(=O)c1ccccc1	x	x	x	x	x	8
CN1C[C@H]2CON(C)[C@H]2C[C@H]1c1cccc(-c2ccc(C#N)cc2)c1	x	11%	6%	-2%	1%	-4
O=C(Nc1ccc([N+](=O)[O-])cc1)C(=O)Nc1cccc(C(=O)O)c1	-11%	1.1µM*	-15%	2%	-15%	1
SMILES	p53 reactivation	GLP1R inv ag	HEK293 tox	ClpP mod	GLP-1R agonist	LDHA block
COc1ccc(/C=C/C(=O)Nc2ccc(-n3nncc3-c3ccc(OC)c(OC)c3)cc2)cc1OC	-27%	113%	-14%	25µM*	u	-9
CCCn1c2c(c(=N)c3c1CCC3)CCCC2	4%	-25%	1%	-2%	-2%	-36*
CC1(c2ccncc2)Nc2ccccc2-c2nc3ccccc3n21 (configuration not stated)	6%	7%	-3%	28µM*	1%	-5
CN1CCN(CCOc2ccc(Cc3ccccc3)cc2)CC1	x	11µM*	-1%	x	7%	0
CCOC(=O)c1cccc(NC(=S)NCc2ccc(C)cc2)c1	-1%	7.9µM*	-32%	0%	7%	-1
O=C(NC1CC1)c1cc(-c2ccccn2)nc2cc(F)ccc12	x	x	x	x	x	0
COc1ccc(C)cc1NC(=O)C1CCCN(S(=O)(=O)c2cccc3cccnc23)C1 (configuration not stated)	x	-13%	18%	0%	-6%	-1
O=C(Nc1ccc(F)cc1F)C1CCCN1S(=O)(=O)c1ccc(-c2ccc(=O)[nH]n2)s1 (configuration not stated)	-5%	50%	2%	-23%	8%	-5
O=C(NCc1ccco1)c1ccc2c(c1)C(=O)N(Cc1ccccc1)C2=O	3%	11%	8%	28µM*	-15%	-7
Clc1cccc(N2CCN(c3ncnc4nc[nH]c34)CC2)c1	2%	32%	2%	x	6%	13
Cc1ccsc1/C=C/c1ccc2ccccc2n1	13%	u	5%	-1%	-3%	1
Cc1nc2c(O)c3c(c(O)c2nc1C)C1C=CC3CC1	x	u	5.6µM*	1%	-5%	44
CC(OC(=O)c1cccnc1SCc1cc(=O)n2ccccc2n1)c1ccccn1 (configuration not stated)	6%	67%	-5%	-23%	26%	5
CCOCCCNC(=O)CN1C(=O)COc2ccc(S(=O)(=O)N3CCCC3)cc21	7%	-22%	-6%	0%	7%	-13
